The whole screen tested about 1,200 compounds, of which about 60 (5%) were called active. About 1% were inconclusive and are not listed.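 The calls were made as follows: active = Decreasing signal and fitted IC50 at most twice the top valid tested dose; inconclusive = Bad fit or a level curve showing 30 to 70% inhibition; inactive = the rest.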 These entries were drawn from the full list. Entries with a potency or affinity are not part of this list.
target: NAD-dependent protein deacylase sirtuin-5, mitochondrial (Homo sapiens) (UniProt Q9NXA8); experiment: sirtuin-5 deacylation blockers, concentration series – biochemical, fluorescence imaging, cherry-pick, set 5, dose response (AID 720591); details: Purified SirT5, succinyl-peptide AMC, trypsin-coupled fluorescence; series mostly up to 15 µM
Sequence (Q9NXA8 whole entry, looked up): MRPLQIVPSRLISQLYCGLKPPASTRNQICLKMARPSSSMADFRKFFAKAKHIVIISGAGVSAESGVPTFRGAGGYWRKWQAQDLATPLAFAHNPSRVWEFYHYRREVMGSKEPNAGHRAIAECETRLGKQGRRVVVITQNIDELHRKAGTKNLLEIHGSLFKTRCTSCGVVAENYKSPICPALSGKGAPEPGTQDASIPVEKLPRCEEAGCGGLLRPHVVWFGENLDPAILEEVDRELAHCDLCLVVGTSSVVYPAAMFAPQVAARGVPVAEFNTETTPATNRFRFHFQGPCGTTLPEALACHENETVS

SMILES	outcome
Cc1ccc(S(=O)(=O)c2nc(Cc3ccccc3)oc2N2CCOCC2)cc1	inactive
Cc1ccc(C(C(=O)NC(C)(C)C)N(C(=O)CCC(=O)Nc2ccccn2)c2ccccc2F)cc1 (stereo not given)	inactive
CO/N=C(\C(=O)N[C@@H]1C(=O)N2C(C(=O)O)=C(COC(C)=O)CS[C@H]12)c1csc(N)n1 (stereo in doubt)	inactive
Cc1ccc(-c2ccc(=O)n(CC(=O)Nc3ccc4c(c3)OCCO4)n2)cc1	inactive
COc1ccc(N2CCN(C(=O)CN(C)S(=O)(=O)c3cc(C)ccc3OC)CC2)cc1	inactive
N[C@@H](CO)c1nnc([C@H](Cc2ccc(O)cc2)NC(=O)C2CCNCC2)o1	inactive
O=S(=O)(CCc1ccncc1)c1ccc(Cl)cc1	inactive
NCC(O)CN(c1ccccc1)c1ccccc1 (stereo not given)	inactive
O=C(c1cccc(F)c1)N1CCCC(C(=O)N2CCCCC2)C1 (stereo not given)	inactive
O=C(c1cccc(F)c1)N1CCCC(C(=O)N2CCCCCC2)C1 (stereo not given)	inactive
CC(=O)Nc1ccc(S(=O)(=O)Nc2ccc(-n3cnnn3)cc2)cc1	inactive
O=C(Nc1ccc(F)cc1)C1CC(=O)n2ncnc2N1 (stereo not given)	inactive
C[C@H](CO)N1C[C@H](C)[C@@H](CN(C)Cc2ccccn2)Oc2ncc(Br)cc2C1=O	inactive
N#Cc1c(SCC(=O)Nc2nccs2)sc2c(O)cc(=O)[nH]c12	inactive
Cc1csc(NC(=O)CSc2sc3c(O)cc(=O)[nH]c3c2C#N)n1	inactive
CC(=O)N1N=C(N)SC12CCCC2	inactive
C[C@H]1CN([C@@H](C)CO)C(=O)c2cc(Br)cnc2O[C@H]1CN(C)C(=O)c1ccccn1	inactive
C[C@@H]1CN([C@H](C)CO)C(=O)CCCn2nncc2CO[C@H]1CN(C)C(=O)Nc1cccc2ccccc12	inactive
CC(C)NC(=O)N(C)C[C@@H]1OCc2cnnn2CCCC(=O)N([C@@H](C)CO)C[C@H]1C	inactive
Cc1ccnc(NS(=O)(=O)c2ccc(NC(=O)Cc3ccc(F)cc3)cc2)n1	inactive
Cc1noc(C)c1COc1ccc(C(=O)N2CCN(S(=O)(=O)c3cccc(F)c3)CC2)cc1	inactive
COc1ccc(NC(=O)CN(c2ccc(Cl)cc2)S(C)(=O)=O)cc1OC	inactive
O=C(COC(=O)CC1CC2CCC1C2)Nc1ccc(F)cc1 (stereo not given)	inactive
O=C(COC(=O)CC1CC2CCC1C2)NCc1ccccc1 (stereo not given)	inactive
COc1ccccc1OCCSc1nc2ccccc2n1CC(O)CO (stereo not given)	inactive
COc1cc(C(=O)NCCCc2nc3ccccc3n2Cc2cc(C)ccc2C)cc(OC)c1OC	inactive
c1ccc(CCc2nc(-c3ccc(-n4cccc4)cc3)no2)cc1	inactive
Cc1ccc(-c2noc(CN(C)C(=O)c3ccc(Br)o3)n2)cc1	inactive

SMILES	outcome
Cc1ccc(CNC(=O)C2CCCN(S(=O)(=O)N3CC(C)CC(C)C3)C2)cc1 (stereo not given)	inactive
O=C(COc1ccccc1)Nc1ncn[nH]1	inactive
COc1cc(C)c(CN2CCN(CC(=O)Nc3ccccc3C(=O)NC3CC3)CC2)cc1OC	inactive
O=C1CCC(C(=O)N2CCCCCC2)CN1Cc1cccc(C(F)(F)F)c1 (stereo not given)	inactive
CCOC(=O)c1c(C)[nH]c(C)c1C(=O)COC(=O)c1cc2ccccc2cc1O	inactive
CCOC(=O)c1c(C)[nH]c(C)c1C(=O)COC(=O)c1cccc(C)c1O	inactive
CCOc1ccc(CCNC(=O)Cn2nc(C)c3c(C)n(-c4ccccc4)nc3c2=O)cc1	inactive
CC1=C(C(=O)N2CCOCC2)CC(CC(=O)NCC2CCCCC2)C(=O)N1CCC1=CCCCC1 (stereo not given)	inactive
COC(=O)[C@]12CCCCC=C1N(Cc1cccc3ccccc13)C(=O)[C@H](CC(=O)NCC1CCCCC1)C2	inactive
NC(=O)c1ccc(NC(=O)CCCc2nc(-c3ccccc3Cl)no2)cc1	inactive
Cc1ccc2c(c1)CO[C@@]21O[C@H](CCO)C[C@H](O)[C@H]1O	inactive
Cc1ccc(NC(=O)C2CCN(C(=O)c3ccco3)CC2)cc1	inactive
Cc1cccc(NC(=O)C2CCN(C(=O)c3ccco3)CC2)c1C	inactive
CC(C)CCN1CCN(Cc2cnc(N3CCCC3)s2)CC1CCO (stereo not given)	inactive
O=C(Cc1cccs1)N1CCN(S(=O)(=O)c2ccc(Cl)c(C(F)(F)F)c2)CC1	inactive
C/C(N)=C(/C#N)C(=O)CSc1nnc(Nc2ccccc2)s1	inactive
CCSc1nnc(NC(=O)Cc2ccc(OC)cc2)s1	inactive
Cc1ccc(OCCSc2nc3ccccc3n2CCC(=O)O)cc1	inactive
CCc1ccc(S(=O)(=O)c2ccc(-n3nc(C)cc3N)cc2)cc1	inactive
c1ccc(CCn2nnc3ccccc32)cc1	inactive
CCOC(=O)c1c(-c2ccc(C)cc2)csc1NC(=O)CCN1CC(C)OC(C)C1 (stereo not given)	inactive
CC1C(=O)N2CCCc3cc(S(=O)(=O)N4CCCCC4)cc1c32 (stereo not given)	inactive
CCCNC(=O)CC1C(=O)N(Cc2ccccc2)C(C)c2nc3ccccc3n21 (stereo not given)	inactive
CCCCNC(=O)CC1C(=O)N(Cc2ccccc2)C(C)c2nc3ccccc3n21 (stereo not given)	inactive
CCCCCCN1CCN(C2CN(C3CCCCC3)S(=O)(=O)C2)CC1 (stereo not given)	inactive
CCN(c1ccccc1)S(=O)(=O)c1nnc(NC(=O)C(C)(C)C)s1	inactive
COc1ccc(C(CNC(=O)c2cccc(S(=O)(=O)N3CCCCC3)c2)N2CCCC2)cc1 (stereo not given)	inactive

From PubChem BioAssay AID720591 (Broad Institute, 2013)
